Assay results as given in PubChem BioAssay AID1159580 (chemical genetic matrix, 2015).
Where “and” joins values, the source holds several entries; their conditions need not be identical. Identical values can stand only once. Out of some 5,500 compounds screened, about 2,000 (36%) were called active. Inconclusive results (about 18%) are left out. Rule as the data show it: active = normalized growth mostly below about 0.91 (no sharp cut-off); inconclusive = no clear call, values can overlap the other calls; inactive = mostly above about 0.92. This is one part of the list.

Assay: chemical genetic growth profiling, strain panel (AID 1159580);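 also: tested at 20 µM; growth read once vehicle control cultures reached saturation at 30 °C; 1 = growth at the plate median or of vehicle wells; lower values mean less growth of the strain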
Settings: S. cerevisiae deletion strains, growth OD

Measured: normalized growth

C[C@@H]1CC2C3C[C@H](F)C4=CC(=O)C=C[C@]4(C)[C@@]3(F)[C@@H](O)C[C@]2(C)[C@@]1(O)C(=O)COC(=O)C(C)(C)C (some centres not stated)
inactive: locus YAL021C, strain ccr4, stronger effect = lower value 0.995 | locus YAL026C, strain drs2, stronger effect = lower value 1 | locus YAL030W, strain snc1, stronger effect = lower value 0.98 | locus YBL061C, strain skt5, stronger effect = lower value 0.994 | locus YBR009C, strain hhf1, stronger effect = lower value 0.972 | locus YBR021W, strain FUR4, stronger effect = lower value 1.01 | locus YBR023C, strain chs3, stronger effect = lower value 0.983 | locus YBR171W, strain sec66, stronger effect = lower value 0.998 | locus YBR229C, strain ROT2, stronger effect = lower value 1 | locus YBR231C, strain swc5, stronger effect = lower value 0.98 | locus YBR279W, strain paf1, stronger effect = lower value 0.986 | locus YCL011C, strain gbp2, stronger effect = lower value 1.01 | locus YCL016C, strain dcc1, stronger effect = lower value 0.995 | locus YCL029C, strain bik1, stronger effect = lower value 0.992 | locus YCL069W, strain vba3, stronger effect = lower value 1 | locus YCR088W, strain abp1, stronger effect = lower value 1.01 | locus YDL005C, strain med2, stronger effect = lower value 1 | locus YDL035C, strain GPR1, stronger effect = lower value 0.982 | locus YDL040C, strain nat1, stronger effect = lower value 0.985 | locus YDL074C, strain BRE1, stronger effect = lower value 1 | locus YDL101C, strain DUN1, stronger effect = lower value 1.01 | locus YDL134C, strain PPH21, stronger effect = lower value 0.98 | locus YDL185W, strain tfp1, stronger effect = lower value 1 | locus YDL192W, strain arf1, stronger effect = lower value 1.01 | locus YDR001C, strain nth1, stronger effect = lower value 0.998 | locus YDR069C, strain doa4, stronger effect = lower value 0.991 | locus YDR101C, strain arx1, stronger effect = lower value 0.97 | locus YDR137W, strain rgp1, stronger effect = lower value 1 | locus YDR150W, strain NUM1, stronger effect = lower value 0.999 | locus YDR159W, strain sac3, stronger effect = lower value 0.991 | locus YDR162C, strain NBP2, stronger effect = lower value 0.987 | locus YDR195W, strain ref2 0.911 | locus YDR297W, strain sur2, stronger effect = lower value 0.993 | locus YDR318W, strain mcm21, stronger effect = lower value 1.01 | locus YDR334W, strain swr1, stronger effect = lower value 1 | locus YDR335W, strain msn5, stronger effect = lower value 0.995 | locus YDR388W, stronger effect = lower value 1.01 | locus YDR392W, strain spt3, stronger effect = lower value 1 | locus YDR502C, strain sam2, stronger effect = lower value 1 | locus YEL003W, strain gim4, stronger effect = lower value 1 | locus YEL037C, strain rad23, stronger effect = lower value 0.994 | locus YEL061C, strain CIN8 (second series), stronger effect = lower value 1.01 | locus YEL061C, strain CIN8, stronger effect = lower value 1 | locus YER015W, strain faa2, stronger effect = lower value 0.996 | locus YER016W, strain bim1, stronger effect = lower value 0.99 | locus YER110C, stronger effect = lower value 1.02 | locus YER111C, strain swi4, stronger effect = lower value 0.999 | locus YER155C, strain BEM2 (second series), stronger effect = lower value 0.991 | locus YER155C, strain BEM2, stronger effect = lower value 1.01 | locus YER167W, strain BCK2, stronger effect = lower value 0.997 | locus YFR010W, strain ubp6, stronger effect = lower value 0.997 | locus YGL078C, strain dbp3, stronger effect = lower value 1.01 | locus YGL086W, strain mad1, stronger effect = lower value 0.983 | locus YGL167C, strain pmr1, stronger effect = lower value 0.989 | locus YGL173C, strain kem1, stronger effect = lower value 0.994 | locus YGL227W, strain vid30, stronger effect = lower value 1.01 | locus YGL240W, strain doc1, stronger effect = lower value 0.971 | locus YGL248W, strain PDE1, stronger effect = lower value 1.01 | locus YGL253W, strain hxk2, stronger effect = lower value 1.01 | locus YGR135W, strain pre9, stronger effect = lower value 1.05 | locus YGR252W, strain gcn5, stronger effect = lower value 1.06 | locus YHR013C, strain ard1, stronger effect = lower value 0.965 | locus YHR027C, strain rpn1, stronger effect = lower value 0.998 | locus YHR030C, strain SLT2, stronger effect = lower value 1 and 0.992 | locus YHR079C, strain IRE1 (second series), stronger effect = lower value 1 | locus YHR079C, strain IRE1, stronger effect = lower value 0.972 | locus YHR094C, strain hxt1, stronger effect = lower value 1.01 | locus YHR129C, strain ARP1, stronger effect = lower value 1.01 | locus YHR142W, strain chs7, stronger effect = lower value 1.01 | locus YHR200W, strain rpn10, stronger effect = lower value 1 | locus YIL066C, strain RNR3, stronger effect = lower value 0.997 | locus YIL073C, strain SPO22, stronger effect = lower value 0.995 | locus YIL125W, strain kgd1, stronger effect = lower value 1 | locus YIR030C, strain dcg1, stronger effect = lower value 1 | locus YJL092W, strain hpr5, stronger effect = lower value 1 | locus YJL095W, strain BCK1 (second series), stronger effect = lower value 0.989 | locus YJL095W, strain BCK1, stronger effect = lower value 1.03 and 0.963 | locus YJL115W, strain asf1, stronger effect = lower value 0.993 | locus YJL129C, strain trk1, stronger effect = lower value 1 | locus YJL134W, strain LCB3, stronger effect = lower value 1 | locus YJL154C, strain vps35, stronger effect = lower value 0.997 | locus YJL164C, strain tpk1, stronger effect = lower value 0.989 | locus YJL166W, strain qcr8, stronger effect = lower value 0.966 | locus YJL168C, strain set2, stronger effect = lower value 1.01 | locus YJL187C, strain SWE1 (second series), stronger effect = lower value 1 | locus YJR043C, strain POL32, stronger effect = lower value 0.983 | locus YJR066W, strain TOR1, stronger effect = lower value 0.944
